From the supplement of paper PMC10849652
About 8,800 targets were measured; listed, in parts, are those with a hit and a random draw of the rest. About 0.5% of all pairs of compound and target were hits.

How the values were obtained:
Test in all cases: log2 fold change, soluble protein after heating vs DMSO (PISA); higher = thermal stabilisation; K562 lysate, 10 uM; active = over 0.2 and 3.5 SD of the protein, either way, in both replicates (recomputed)
ibrutinib = compound: C=CC(=O)N1CCC[C@@H](n2nc(-c3ccc(Oc4ccccc4)cc3)c3c(N)ncnc32)C1 [ibrutinib]
In short: (§1)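 Pellets of K562 cells were dounce-homogenised in PBS pH 7.4 with 1 mM MgCl2, and the crude extract was held at 1 mg/mL protein for a 30 min treatment with 10 μM compound. Aliquots were heated for 3 min over 48°C-58°C and pooled before NP-40 was added to 0.5% at 4°C. The supernatant from 21,000xg for 90 min was quantified by TMTpro 16plex LC-MS/MS with channel sums equalised. Values are reported from duplicates as log-two fold change in thermal stability relative to solvent controls.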

ralimetinib = compound: CC(C)(C)Cn1c(N)nc2ccc(-c3[nH]c(C(C)(C)C)nc3-c3ccc(F)cc3)nc21 [ralimetinib]
In short: as §1

[1] = compound: CC(C)(O)CC(=O)NCCn1ccc2ncnc(Nc3ccc(Oc4cccc(C(F)(F)F)c4)c(Cl)c3)c21
In short: as §1

[2] = compound: CC(C)C1=C2N=C(C=C(N2N=C1)NCC3=CC=CC=C3)NCCCCCCN
In short: as §1

[3] = compound: CC1=C(C(CC(=O)N1)C2=CC=C(C=C2)C(F)(F)F)C(=O)NC3=C(C=C4C(=C3)C=NN4)F
In short: as §1

[4] = compound: CC1=C(C2=C(C=C1)C(=O)C3=CC=CC=C3N2CCCN)C
In short: as §1

[5] = compound: CC1=C(C=C(C=C1)NC(=O)C2=CC(=CC=C2)C(C)(C)C#N)NC3=CC4=C(C=C3)N=CN(C4=O)C
In short: as §1

[6] = compound: CC1=C(C=C(C=C1)NC(=O)C2=CC(=CC=C2)N(C)C)NC(=O)C3=CC=C(C=C3)O
In short: as §1

[7] = compound: CC(=O)c1cnc2ccc(-c3cc(Cl)c(O)c(Cl)c3)nc2c1N[C@H]1CC[C@H](CN(C)C)CC1
In short: as §1

[8] = compound: CC1=CC=C(C=C1)SC2=C3C=C(SC3=CN=C2)C(=O)N
In short: as §1

Measured: log2 fold change

PLXND1 (UniProt Q9Y4D7)
Chain of UniProt Q9Y4D7 (Q9Y4D7 whole entry, looked up): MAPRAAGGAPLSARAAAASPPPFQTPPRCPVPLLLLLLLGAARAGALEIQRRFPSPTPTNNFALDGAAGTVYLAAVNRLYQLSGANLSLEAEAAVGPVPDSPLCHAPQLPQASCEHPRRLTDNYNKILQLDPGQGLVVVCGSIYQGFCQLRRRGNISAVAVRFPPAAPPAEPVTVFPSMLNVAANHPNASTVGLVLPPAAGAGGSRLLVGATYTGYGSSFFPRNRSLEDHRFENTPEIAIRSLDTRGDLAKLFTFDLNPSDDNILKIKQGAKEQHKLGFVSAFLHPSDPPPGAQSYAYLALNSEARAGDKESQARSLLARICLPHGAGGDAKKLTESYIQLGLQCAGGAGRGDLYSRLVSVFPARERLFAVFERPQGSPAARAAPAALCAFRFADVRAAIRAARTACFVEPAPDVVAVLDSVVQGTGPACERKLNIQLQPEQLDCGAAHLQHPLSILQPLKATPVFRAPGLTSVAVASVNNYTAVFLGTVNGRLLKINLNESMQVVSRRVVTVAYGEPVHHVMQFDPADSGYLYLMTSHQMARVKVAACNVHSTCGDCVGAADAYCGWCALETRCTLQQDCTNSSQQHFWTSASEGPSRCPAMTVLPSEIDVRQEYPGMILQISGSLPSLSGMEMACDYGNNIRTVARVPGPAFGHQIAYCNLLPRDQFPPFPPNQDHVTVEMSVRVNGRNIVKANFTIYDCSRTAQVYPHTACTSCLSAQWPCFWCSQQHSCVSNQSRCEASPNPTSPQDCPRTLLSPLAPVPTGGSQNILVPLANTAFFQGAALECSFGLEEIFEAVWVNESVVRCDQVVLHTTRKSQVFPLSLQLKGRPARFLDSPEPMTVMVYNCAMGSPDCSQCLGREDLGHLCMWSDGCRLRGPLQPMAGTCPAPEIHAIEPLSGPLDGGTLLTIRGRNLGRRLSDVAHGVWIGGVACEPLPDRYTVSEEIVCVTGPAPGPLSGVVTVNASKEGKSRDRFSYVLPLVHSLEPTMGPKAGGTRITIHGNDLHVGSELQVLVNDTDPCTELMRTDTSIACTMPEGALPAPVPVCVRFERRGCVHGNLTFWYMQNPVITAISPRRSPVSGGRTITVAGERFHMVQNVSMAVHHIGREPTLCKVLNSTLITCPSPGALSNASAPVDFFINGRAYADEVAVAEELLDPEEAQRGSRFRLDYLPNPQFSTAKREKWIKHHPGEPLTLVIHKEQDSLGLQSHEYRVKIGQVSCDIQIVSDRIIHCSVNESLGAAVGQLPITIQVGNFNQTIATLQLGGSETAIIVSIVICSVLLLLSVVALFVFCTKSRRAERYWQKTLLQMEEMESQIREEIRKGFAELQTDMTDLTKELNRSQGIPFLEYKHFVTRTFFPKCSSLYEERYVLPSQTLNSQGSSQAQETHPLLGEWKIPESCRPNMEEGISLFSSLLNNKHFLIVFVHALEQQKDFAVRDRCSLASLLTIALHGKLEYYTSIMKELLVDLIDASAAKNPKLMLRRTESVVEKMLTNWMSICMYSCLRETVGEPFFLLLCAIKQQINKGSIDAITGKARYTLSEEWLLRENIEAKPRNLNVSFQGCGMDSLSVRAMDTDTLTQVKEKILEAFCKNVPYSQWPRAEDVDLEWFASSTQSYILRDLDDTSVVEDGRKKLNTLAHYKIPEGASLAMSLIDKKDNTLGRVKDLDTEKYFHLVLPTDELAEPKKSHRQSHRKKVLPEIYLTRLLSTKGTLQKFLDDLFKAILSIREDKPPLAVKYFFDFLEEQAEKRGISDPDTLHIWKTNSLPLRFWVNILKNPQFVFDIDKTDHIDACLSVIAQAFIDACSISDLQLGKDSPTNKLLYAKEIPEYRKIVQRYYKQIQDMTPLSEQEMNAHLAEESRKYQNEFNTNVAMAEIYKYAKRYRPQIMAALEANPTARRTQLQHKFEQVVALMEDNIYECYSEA
inactive: ibrutinib 0.138 | ralimetinib -0.081 | [1] -0.07 | [2] 0.046 | [3] -0.023 | [4] 0.112 | [5] -0.033 | [6] 0.218

PCLAF (UniProt Q15004)
Chain of UniProt Q15004 (Q15004 whole entry, looked up): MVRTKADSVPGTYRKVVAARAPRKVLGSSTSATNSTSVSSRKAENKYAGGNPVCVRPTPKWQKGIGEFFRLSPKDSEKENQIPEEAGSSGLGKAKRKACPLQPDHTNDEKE
inactive: ibrutinib 0.025 | ralimetinib 0.035 | [1] -0.014 | [2] -0.011 | [3] 0.003 | [4] -0.041 | [5] 0.034 | [6] -0.005

PRIMPOL (UniProt Q96LW4)
Chain of UniProt Q96LW4 (Q96LW4 whole entry, looked up): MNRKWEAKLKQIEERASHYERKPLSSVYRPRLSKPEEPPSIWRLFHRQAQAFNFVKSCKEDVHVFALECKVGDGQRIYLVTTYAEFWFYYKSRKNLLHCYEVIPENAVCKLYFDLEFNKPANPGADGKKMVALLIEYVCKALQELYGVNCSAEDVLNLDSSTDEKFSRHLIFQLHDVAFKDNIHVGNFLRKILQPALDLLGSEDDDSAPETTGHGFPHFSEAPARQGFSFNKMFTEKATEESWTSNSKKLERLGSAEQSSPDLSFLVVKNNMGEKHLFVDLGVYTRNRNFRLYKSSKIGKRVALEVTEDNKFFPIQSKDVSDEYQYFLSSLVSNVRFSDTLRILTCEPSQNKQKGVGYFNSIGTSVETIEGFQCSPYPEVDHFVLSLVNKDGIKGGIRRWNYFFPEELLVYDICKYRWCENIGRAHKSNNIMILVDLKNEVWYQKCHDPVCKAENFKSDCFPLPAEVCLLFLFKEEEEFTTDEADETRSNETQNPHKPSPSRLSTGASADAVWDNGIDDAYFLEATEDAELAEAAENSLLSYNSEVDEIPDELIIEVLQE
inactive: ibrutinib 0.062 | ralimetinib 0.055 | [1] -0.027 | [2] 0.048 | [3] -0.055 | [4] -0.034 | [5] 0.078 | [6] 0.049

PHKG1 isoform 2 (UniProt Q16816)
Chain of UniProt Q16816 (Q16816 whole entry, looked up): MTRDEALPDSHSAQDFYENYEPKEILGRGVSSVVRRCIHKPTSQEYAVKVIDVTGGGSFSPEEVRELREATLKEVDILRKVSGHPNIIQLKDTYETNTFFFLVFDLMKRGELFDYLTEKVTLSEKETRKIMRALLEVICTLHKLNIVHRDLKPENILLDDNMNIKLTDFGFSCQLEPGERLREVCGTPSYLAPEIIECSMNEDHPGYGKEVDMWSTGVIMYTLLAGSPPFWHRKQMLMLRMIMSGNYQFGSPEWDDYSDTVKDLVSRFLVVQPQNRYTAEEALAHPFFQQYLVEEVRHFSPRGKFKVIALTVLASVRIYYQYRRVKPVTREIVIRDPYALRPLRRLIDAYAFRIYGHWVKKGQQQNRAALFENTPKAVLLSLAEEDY
inactive: [7] 0.595 | ralimetinib 0.02 | [1] -0.016 | [2] -0.003 | [3] -0.117 | [4] -0.196 | [5] 0.017 | [6] -0.02 | [8] -0.086

POLR2F (UniProt U3KPV3)
inactive: [4] 0.223

PPP2CA (UniProt E7ESG8)
inactive: [3] 0.239
